# In PubChem BioAssay (NCI):
# This is part of a sample that, as a whole, favours compounds with a hit. Of some 83,000 tested, about 20% had one in any assay.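 The endpoint reported here, percent growth, reads 100 for growth as untreated, 0 for no net growth and -100 for all cells dead.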 Unmarked numbers belong to inactive results. Activity calls are given as the source filed them. How the source made its calls: active means growth percent below 10; inactive means the rest.
# Key:
# Assay in all cases: NCI-60 one-dose screen, 48 h (100 = growth as untreated, 0 = no growth, -100 = all killed)
# Conditions in all cases: 10 µM unless noted
# [1] = tested on: NCI-H23 lung
# [2] = tested on: NCI-H226 lung
# [3] = tested on: NCI-H322M lung
# [4] = tested on: HOP-62 NSCLC
# [5] = tested on: NCI-H460 lung
# [6] = tested on: HOP-92 NSCLC
# [7] = tested on: NCI-H522 lung
# [8] = tested on: A549/ATCC NSCLC
# [9] = tested on: 786-0 renal
# [10] = tested on: COLO 205 colon
# [11] = tested on: DU-145 prostate
# [12] = tested on: K-562 leukemia
# [13] = tested on: MALME-3M melanoma
# [14] = tested on: MDA-MB-231 breast
# [15] = tested on: RXF 393 renal
# [16] = tested on: SF-268 CNS
# [17] = tested on: SF-295 CNS
# [18] = tested on: SF-539 CNS
# [19] = tested on: UACC-257 melanoma
# [20] = tested on: M14 melanoma
Compound,growth [1],growth [2],growth [3],growth [4],growth [5],growth [6],growth [7],growth [8],growth [9],growth [10],growth [11],growth [12],growth [13],growth [14],growth [15],growth [16],growth [17],growth [18],growth [19],growth [20]
C=CCc1c2c(c(OC)c3ccoc13)C(=O)/C(=C/c1ccccc1OC)O2,19.7%,72.8%,65.9%,80%,31.3%,58.8%,48.5%,60.2%,94.1%,104%,35%,49.5%,88.8%,50.9%,24.8%,60.4%,60.1%,94.7%,63.7%,64.2%
C[C@H](NC(=O)[C@@H](C)N)[C@H](Oc1ccc2c(cnn2-c2ccc(F)cc2)c1)c1ccc2c(c1)OCCO2,83.7%,83.9%,75.5%,50.6%,0.905% (active),-4.6% (active),24.8%,39.3%,56.7%,-3.17% (active),55.4%,-3.32% (active),-24.7% (active),42.5%,62%,42.5%,77%,74%,63.9%,-69.6% (active)
COc1ccc(/C=N/C2=C(C#N)C(c3cccc(Cl)c3)c3c(ccc4ccccc34)O2)cc1 (stereo not given),53.5%,36%,62.7%,49.5%,16.8%,44.8%,3.61% (active),44.9%,19.8%,31.3%,55.7%,11.1%,44.5%,38%,26.5%,45.9%,21.8%,7.29% (active),62.6%,15.6%
Cn1cc(-c2nonc2-c2c[nH]c3ccc(Br)cc23)c2cc(Br)ccc21,39.9%,44.8%,32.1%,29.1%,13.3%,55.6%,24.3%,30.8%,34.3%,49.1%,23.2%,7.65% (active),39.9%,31.9%,18.2%,37.8%,22.4%,46%,66.8%,42.7%
CC(C)(C)n1cc(-c2ccnc(NCCNS(=O)(=O)c3cccc4ccccc34)c2)c(-c2cccc(F)c2)n1,0.565% (active),-25.7% (active),20.8%,26.4%,-26.9% (active),-19.3% (active),-38.9% (active),16.3%,-91.4% (active),-67.9% (active),4.18% (active),-30% (active),-73.1% (active),-8.01% (active),-52.3% (active),29.5%,-68.7% (active),-74.8% (active),-8.81% (active),-19% (active)
O=S(=O)(Nc1ccc(Cl)cc1)c1ccc(-c2cnc(C3CC3)o2)cc1,34.5%,61.4%,44%,28.8%,9.01% (active),41%,11.4%,40.4%,41.1%,9.01% (active),12.6%,9.33% (active),46.3%,26.9%,-10.1% (active),43.5%,33.6%,-14.6% (active),56.1%,22%
CC(=O)[C@@H]1CCC=C2CC[C@]3(C)[C@@H](CC[C@@H]4[C@@]5(C)CCCNC(C)(C)[C@@H]5CC[C@]43C)[C@H]21,-58.8% (active),23.2%,-42.3% (active),-63.5% (active),-34.6% (active),-32.5% (active),-74.1% (active),-78.1% (active),-89.5% (active),-81% (active),-36.8% (active),-44.6% (active),-56.1% (active),-76.5% (active),-91.9% (active),12.3%,-84.7% (active),9.45% (active),-67.4% (active),-82.1% (active)
O=C(Cc1ccccc1)Nc1nc(O)c(/C=C2\C(=O)C=Cc3ccccc32)s1,90.7%,100%,98.2%,107%,99.4%,85.2%,90.5%,101%,102%,111%,104%,100%,106%,98.1%,111%,99.2%,103%,102%,106%,89.7%
CCCCNC(=O)Oc1ccc(/C(=C(/CC)Cc2ccccc2)c2ccc(OCCN3CCCCCC3)cc2)cc1,57.4%,83.4%,85.4%,74.8%,-59.8% (active),36%,30.4%,39.5%,36.6%,-75% (active),49.9%,-24.8% (active),-58.3% (active),43.3%,16.7%,61%,91.9%,-30.2% (active),34.3%,-19.3% (active)
Cc1ccc(S(=O)(=O)N2CCCC2CO)cc1 (stereo not given),84.9%,99.9%,93.6%,188%,99.9%,76.9%,90.7%,103%,100%,103%,104%,114%,83.8%,100%,103%,101%,112%,94.4%,107%,95.1%
COc1cc(/C=C/C(=O)c2cccc(Nc3nc(Nc4ccccc4)nc(Nc4ccccc4)n3)c2)cc(OC)c1OC,40.7%,68.6%,87.2%,74.6%,59.9%,-48.2% (active),87.8%,59.5%,65.1%,61.2%,60.9%,24.1%,69%,56%,-32.4% (active),73.4%,72.9%,78.7%,106%,78.5%
Cc1ccc(/C=N/Nc2nc(Nc3ccccc3)nc(-n3nc(C)cc3C)n2)cc1,54.8%,46.9%,27%,73.3%,6.72% (active),60.7%,15.7%,26.2%,44.4%,30.6%,40.9%,37.1%,80.8%,51.6%,55.9%,44%,-40.7% (active),56.5%,54.2%,42.9%
O=C(NCCCN1CCOCC1)c1cccc(N2C(=O)/C(=C/c3ccc(F)cc3)SC2=S)c1,92.5%,90.4%,104%,100%,107%,46.7%,90.3%,103%,97.2%,111%,101%,96.2%,90.4%,88.9%,94.2%,94.1%,95.5%,90.6%,97.2%,93.8%
C#Cc1ccc(NC(=O)c2ccc(/C=C/C(=O)c3nccn3C)cc2)cc1,-56% (active),-35.3% (active),-95.4% (active),-47% (active),-56.4% (active),-25.4% (active),-26.7% (active),-0.388% (active),-79.1% (active),-53.7% (active),-86.8% (active),1.98% (active),-38.4% (active),-55.7% (active),-86.3% (active),-28.9% (active),-91.2% (active),-96.7% (active),-19.6% (active),-69.8% (active)
CC(O)c1cnc(/C=C2\SC(=S)N(Cc3ccccc3)C2=O)s1 (stereo not given),99.7%,90.3%,87.8%,39%,96.8%,43.7%,0.337% (active),66.7%,59.2%,35.7%,53.2%,18%,90.8%,84.9%,73.6%,84.3%,102%,91.9%,72.8%,66.5%
